From ChEMBL document CHEMBL1157539, “Thousands of chemical starting points for antimalarial lead identification” (Nature, 2010)

What follows are molecules tested on HepG2 (assay: GSK_TCMDC: Percent inhibition of human HepG2 cell line. Test compounds present at 10uM.).
Format: functional

| Structure (SMILES) | Inhibition [%] |
| --- | --- |
| Br.CC1(C)NC(N)=NC(=N)N1OCC1CCCCC1 | 67 |
| CC(=O)Nc1ccc([N+](=O)[O-])c2c(Br)cccc12 | 0 |
| COc1cc2nc(NCCc3ccccc3)nc(N(C)Cc3ccccc3)c2cc1OC | 31 |
| COc1ccc(C=Cc2ccc(-c3c(C)[nH]c(C)c(Cl)c3=O)cc2)cc1OC | 12 |
| CC(C)(CNC(=O)[C@@H]1CCCN(Cc2ccc(Cl)cc2)C1)c1nc(-c2ccc(Cl)c(O)c2)c(-c2ccncc2)[nH]1.Cl | 66 |
| Cc1nnsc1C(=O)Nc1cccc(-c2cccc(-c3nc4cc(F)ccc4[nH]3)c2)c1 | 35 |
| O=C(/C=C/c1ccc(Cl)c(Cl)c1)NCCCCCN1CC[C@H](NC(=O)c2ccc3c(c2)OCO3)C1 | 32 |
| CCOc1cc(C(=O)NCc2ccc(Cl)c(Cl)c2)ccc1-c1nc2cc(Cl)ccc2[nH]1 | 10 |
| CC(CCCC(=O)Nc1ccc(CC(C)NCCc2cccc(Cl)c2)cc1)NCCc1cccc(Cl)c1 (centres undefined) | 98 |
| COc1cccc2c1CCN(CCN1CCC(NC(=O)c3ccc(-c4cccc(Cl)c4Cl)cc3)CC1)C2 | 47 |
| O=C(NCC(NCCCNc1cc(=O)c2ccccc2[nH]1)c1cc(Br)cc(Br)c1)C1=CCCC1 (centres undefined) | 0 |
| O=C(N[C@@H](Cc1ccccc1)C(=O)NCCN1CCCC1)c1ccc(O)c(-c2ccc(Cl)c(Cl)c2)c1 | 8 |
| Cc1c(Cl)cccc1N=C(S)NN=Cc1ccccn1 | 58 |
| Cc1ncc(CN2CCC(C(=O)Nc3ccc(-c4nc5ccccc5o4)cc3)CC2)s1 | 0 |
